Data on 9 compounds can be found in PubChem BioAssay (NCATS).

In assay [1] the target is Lysosomal acid glucosylceramidase (Homo sapiens) (UniProt P04062). Kind of assay: Glucocerebrosidase-p2 (AID 348; in the data active means potency below about 10 µM; further: potency means the concentration at half of the fitted maximal effect). Particulars: purified GBA, blue fluorogenic substrate, 40 min. The method, boiled down: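 Normal human glucocerebrosidase (0.2 nM) with blue fluorogenic substrate (80 uM final) in citrate/phosphate pH 5.9 with 10mM sodium taurocholate, 0.01% tween-20; 40 min RT, NaOH/glycine stop; fluorescence Ex 365/Em 440; AC50 from a titration from 0.6 nM upwards.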
Chain of Lysosomal acid glucosylceramidase (Homo sapiens) (P04062 whole entry, looked up): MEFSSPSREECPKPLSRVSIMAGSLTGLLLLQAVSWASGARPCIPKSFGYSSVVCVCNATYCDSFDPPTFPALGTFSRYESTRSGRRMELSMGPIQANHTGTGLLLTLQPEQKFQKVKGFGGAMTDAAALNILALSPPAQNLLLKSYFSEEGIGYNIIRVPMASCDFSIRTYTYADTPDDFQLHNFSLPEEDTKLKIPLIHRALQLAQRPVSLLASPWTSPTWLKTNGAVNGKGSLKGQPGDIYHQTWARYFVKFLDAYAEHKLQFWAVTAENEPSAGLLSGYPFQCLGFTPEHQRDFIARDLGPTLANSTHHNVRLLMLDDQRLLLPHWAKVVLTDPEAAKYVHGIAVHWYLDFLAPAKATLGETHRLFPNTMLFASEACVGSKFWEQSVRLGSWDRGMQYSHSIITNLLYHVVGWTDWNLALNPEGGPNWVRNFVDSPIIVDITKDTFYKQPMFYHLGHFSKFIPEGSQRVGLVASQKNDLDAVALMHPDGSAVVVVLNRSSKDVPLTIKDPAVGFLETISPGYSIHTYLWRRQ

The nature of assay [2]: AP1 Signaling Pathway (AID 357).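 Further: ME-180 reporter cells stimulated with EGF at its EC50 level; on the % scale 0 is the no-effect control and ±100 the full control effect.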 The following applies: ME-180 AP-1-bla reporter, EGF-induced, beta-lactamase ratio, 5 h; at 7.69 µM (top of the series) unless noted. The method in brief: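 First, ME-180 AP-1-bla cells were cultured overnight at 37 °C in low-serum Opti-MEM. Next, titrated compounds with EC50 EGF were incubated 5 hours. Finally, CCF4 was added for 2.5 hours and the 460/530 nm ratio recorded.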

Assay [3] concerns the target Cytochrome P450 1A2 (Homo sapiens) (UniProt P05177). Description: p450-cyp1a2 (AID 410; calls by dose curve; further: potency means the concentration at half of the fitted maximal effect;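 on activity change, negative = inhibition: -100% = full effect of reference inhibitor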). Particulars: recombinant CYP1A2, luciferin-ME demethylation, luminescence; series mostly up to 57 µM. The method, boiled down: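 20nM CYP1A2, 100uM Luciferin-ME (=Km), 100mM KPO4; cpd 10 min RT; +NADPH regen, 60 min RT; stop/detect 20 min; luminescence. Normalized to furafylline 57 uM = full inhibition.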

Assay [4] is described as follows: NFAT Signaling Pathway (AID 444).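 Further: carbachol stimulus at about its EC50 of 1 µM final; on the % scale 0 is the no-effect control and ±100 the full control effect.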 Particulars: Jurkat NFAT-bla M1, carbachol, beta-lactamase ratio, 5 h; at 7.69 µM (top of the series) unless noted. The method, boiled down: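 Jurkat cells with NFAT-driven β-lactamase reporter and co-expressed M1 receptor, stimulated with carbachol (final 1 uM, ~EC50), compound titration, 5 h at 37 °C. CCF4 loaded 1 h at RT; 460/530 nm ratio gave %activity and AC50.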

Assay [5] in a line: Stat Signaling Pathway (AID 446).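 Further: ME-180 cervical cancer cells given 40 pM IL-6 alongside compound; SIE-controlled beta-lactamase reporter measured as 460/530 nm FRET emission ratio; on the % scale 0 is the no-effect control and ±100 the full control effect.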 The following applies: ME-180 (cervical carcinoma) SIE beta-lactamase reporter, IL-6 stimulated, 5 h; at 7.69 µM (top of the series) unless noted. The method, boiled down:
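Normalization used AC90 stimulation (300 pM IL-6) and AC90 inhibition (125 nM pan-JAK inhibitor at 40 pM IL-6). The underlying signal is SIE-driven beta-lactamase in ME-180 cells after 5 h IL-6 exposure with compound.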

Assay [6] concerns the target Glucocorticoid receptor (Homo sapiens) (UniProt P04150). Description: GR-EFC Redistribution (AID 451; calls by dose curve; further: potency means the concentration at half of the fitted maximal effect). Particulars: CHO-K1 GR-EFC translocation, beta-gal luminescence, 2 h. The method, boiled down:
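CHO-K1 cells expressing nuclear EA and GR-ED fragments of b-gal; compounds titrated up to 46 uM final, 2 h at 37 C. GR nuclear translocation read as complemented b-gal luminescence after 1 h RT detection.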

In assay [7] the target is Mitogen-activated protein kinase 10 (Mus musculus) (UniProt Q61831). Kind of assay: JNK3 AlphaScreen Assay (AID 530).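 Further: kinase came from lysate of stimulated human HepG2 cells; signal reports phosphorylation of biotinylated GST-cJun 1-79 at Ser73 with 10 µM ATP; on the % scale 0 is the no-effect control and ±100 the full control effect.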 Particulars: JNK3 lysate, c-Jun phosphorylation; series mostly up to 57.1 µM. The method, boiled down: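 HepG2 lysate (IL-1b/TNFa pre-activated) + biotin-GST-cJun 1-79 + anti-pSer73 cJun; cpd titration, 15 min RT; ATP 10 uM start; Tris pH 7.6, MgCl2, DTT, vanadate; beads in EDTA buffer; AlphaScreen.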

Assay [8] deals with 3',5'-cyclic-AMP phosphodiesterase 4B (Homo sapiens) (UniProt Q07343). Description: qHTS Assay for Inhibitors of PDE-IV (AID 607; active means well fitted activation curve with a large enough effect in the main read-out, with a control signal flat, not every such curve was filed as active; further: % of control where 0% means no effect). Particulars: HEK293 ACTOne CNG channel cells, membrane potential fluorescence; series mostly up to 22.9 µM. The method in brief:
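HEK293 ACTOne cells with CNG channel (1000/well), endogenous PDE4; membrane potential dye, compounds up to 22.9 uM final. Fluorescence Ex 535/Em 590; RO 20-1724 (100 uM final) as reference.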

A short description of assay [9]: Primary qHTS for small molecule stabilizers of the endoplasmic reticulum resident proteome: Secreted ER Calcium Modulated Protein (SERCaMP) assay (AID 1508630; active means well fitted curve in the direction sought with a large enough effect; an effect the other way counts as inactive or inconclusive; further: on the % scale 0 is the no-effect control and ±100 the full control effect). The following applies: SH-SY5Y GLuc-SERCaMP (Gaussia luciferase released on ER calcium loss) secretion, thapsigargin, luminescence; series mostly up to 38.4 µM. The method, boiled down: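 The SH-SY5Y reporter protocol was run at 3 concentrations up to 38.3 uM (primary) or 11 concentrations (follow-up): 16 h compound, 100 nM thapsigargin for 4 h, then extracellular luciferase luminescence.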

Assay [10] deals with Glucocorticoid receptor (Homo sapiens) (UniProt P04150). Description: GR-GFP Redistribution (AID 450;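 active means compounds whose dose series gives a full or clear partial fitted curve of increased nuclear translocation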; further: potency means the concentration at half of the fitted maximal effect). The following applies: U2OS GR-GFP nuclear translocation, laser cytometry, 2 h.
Chain of Glucocorticoid receptor (Homo sapiens) (P04150 whole entry, looked up, the tested form may be a part): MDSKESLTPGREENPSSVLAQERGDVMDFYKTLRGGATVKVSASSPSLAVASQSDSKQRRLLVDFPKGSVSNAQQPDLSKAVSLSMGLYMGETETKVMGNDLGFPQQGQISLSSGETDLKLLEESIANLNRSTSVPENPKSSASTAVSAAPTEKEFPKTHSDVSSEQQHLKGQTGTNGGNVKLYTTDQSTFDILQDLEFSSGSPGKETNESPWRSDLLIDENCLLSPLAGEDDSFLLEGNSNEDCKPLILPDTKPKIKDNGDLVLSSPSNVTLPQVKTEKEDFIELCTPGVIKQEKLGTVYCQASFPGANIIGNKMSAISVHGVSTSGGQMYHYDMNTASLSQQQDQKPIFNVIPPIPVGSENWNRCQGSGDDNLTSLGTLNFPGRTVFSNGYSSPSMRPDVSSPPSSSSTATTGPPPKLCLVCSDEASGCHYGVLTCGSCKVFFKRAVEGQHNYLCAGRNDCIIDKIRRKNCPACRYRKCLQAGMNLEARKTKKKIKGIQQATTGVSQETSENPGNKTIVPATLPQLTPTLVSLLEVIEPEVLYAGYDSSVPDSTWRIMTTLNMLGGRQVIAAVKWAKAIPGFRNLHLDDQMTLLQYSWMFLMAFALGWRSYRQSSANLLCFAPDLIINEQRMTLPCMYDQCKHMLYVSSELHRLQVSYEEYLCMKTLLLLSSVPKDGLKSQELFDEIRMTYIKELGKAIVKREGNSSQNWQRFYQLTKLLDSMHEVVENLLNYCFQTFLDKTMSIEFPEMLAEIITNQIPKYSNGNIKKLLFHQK
Assay [11] deals with Cytochrome P450 3A4 (Homo sapiens) (UniProt P08684). Kind of assay: qHTS Assay for Activators of Cytochrome P450 3A4 (AID 885; active means well fitted curve in the direction sought with a large enough effect; an effect the other way counts as inactive or inconclusive; further: nearly all actives have a fitted effect of over 65% in size). Particulars: recombinant CYP3A4, Luciferin-PPXE luminescence, 60 min; series mostly up to 57.1 µM. The method, boiled down:
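Human CYP3A4 dealkylates Luciferin-PPXE to luciferin, which luciferase detection converts to light. Substrate was at its KM (25uM), buffer 200mM KPO4, reaction 60 min at RT.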

The target is the same in assay [12]. Kind of assay: qHTS Assay for Inhibitors and Substrates of Cytochrome P450 3A4 (AID 884; active means well fitted curve in the direction sought with a large enough effect; an effect the other way counts as inactive or inconclusive; further: potency means the concentration at half of the fitted maximal effect; nearly all actives have a fitted effect of over 50% in size). The following applies: recombinant CYP3A4, Luciferin-PPXE luminescence; series mostly up to 57.1 µM. The method in brief: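 Luminescent readout of luciferin produced by CYP3A4 (20 nM) dealkylation of Luciferin-PPXE, 25 uM (its KM). NADPH-driven reaction ran 60 min at RT after 10 min compound preincubation; data scaled to 57 uM ketoconazole as 100% inhibition.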

Unmarked numbers belong to inactive results. Inconclusive results are not listed. The source made the active and inactive calls. Unless noted, the call rests on the fitted dose curve; in most records, active means well fitted curve in either direction with a large enough effect (not every such curve was filed as active); inconclusive means small, poorly fitted or top-dose-only effect, or another doubt; inactive means flat fitted curve, though single readings scatter.

Chain of Cytochrome P450 1A2 (Homo sapiens) (P05177 whole entry, looked up): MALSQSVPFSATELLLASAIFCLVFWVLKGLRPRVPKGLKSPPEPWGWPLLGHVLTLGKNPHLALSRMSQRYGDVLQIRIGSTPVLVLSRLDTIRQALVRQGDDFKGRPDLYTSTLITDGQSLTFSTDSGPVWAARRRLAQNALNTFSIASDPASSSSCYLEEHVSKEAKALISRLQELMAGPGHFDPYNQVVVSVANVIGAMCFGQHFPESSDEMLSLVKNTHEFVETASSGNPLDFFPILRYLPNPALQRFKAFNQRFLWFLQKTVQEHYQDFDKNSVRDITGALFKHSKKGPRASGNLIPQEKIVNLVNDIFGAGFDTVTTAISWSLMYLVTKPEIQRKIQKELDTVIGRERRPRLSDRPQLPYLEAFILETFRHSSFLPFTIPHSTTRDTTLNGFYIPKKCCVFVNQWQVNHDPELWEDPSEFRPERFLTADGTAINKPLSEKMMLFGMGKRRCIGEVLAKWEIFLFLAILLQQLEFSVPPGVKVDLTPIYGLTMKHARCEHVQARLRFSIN
Chain of 3',5'-cyclic-AMP phosphodiesterase 4B (Homo sapiens) (Q07343 whole entry, looked up): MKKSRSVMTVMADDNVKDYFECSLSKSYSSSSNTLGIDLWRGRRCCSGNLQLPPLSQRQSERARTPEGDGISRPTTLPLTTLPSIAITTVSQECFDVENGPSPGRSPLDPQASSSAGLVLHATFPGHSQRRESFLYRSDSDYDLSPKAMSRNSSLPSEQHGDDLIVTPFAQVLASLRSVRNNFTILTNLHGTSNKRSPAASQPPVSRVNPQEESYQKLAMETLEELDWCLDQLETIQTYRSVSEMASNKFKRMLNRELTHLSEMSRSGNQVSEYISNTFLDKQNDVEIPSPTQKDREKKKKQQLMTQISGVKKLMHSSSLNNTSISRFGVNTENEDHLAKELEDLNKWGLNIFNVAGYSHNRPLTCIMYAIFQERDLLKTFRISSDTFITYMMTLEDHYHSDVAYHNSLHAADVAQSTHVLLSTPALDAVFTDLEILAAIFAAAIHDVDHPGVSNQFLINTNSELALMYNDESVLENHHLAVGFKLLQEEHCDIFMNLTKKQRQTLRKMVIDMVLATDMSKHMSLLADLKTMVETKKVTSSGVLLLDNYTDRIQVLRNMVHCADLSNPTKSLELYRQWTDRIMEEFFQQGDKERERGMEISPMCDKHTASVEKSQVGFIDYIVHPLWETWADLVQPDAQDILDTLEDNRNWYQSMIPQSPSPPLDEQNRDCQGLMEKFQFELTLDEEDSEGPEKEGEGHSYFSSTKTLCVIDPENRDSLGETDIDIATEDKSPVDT
Chain of Cytochrome P450 3A4 (Homo sapiens) (P08684 whole entry, looked up): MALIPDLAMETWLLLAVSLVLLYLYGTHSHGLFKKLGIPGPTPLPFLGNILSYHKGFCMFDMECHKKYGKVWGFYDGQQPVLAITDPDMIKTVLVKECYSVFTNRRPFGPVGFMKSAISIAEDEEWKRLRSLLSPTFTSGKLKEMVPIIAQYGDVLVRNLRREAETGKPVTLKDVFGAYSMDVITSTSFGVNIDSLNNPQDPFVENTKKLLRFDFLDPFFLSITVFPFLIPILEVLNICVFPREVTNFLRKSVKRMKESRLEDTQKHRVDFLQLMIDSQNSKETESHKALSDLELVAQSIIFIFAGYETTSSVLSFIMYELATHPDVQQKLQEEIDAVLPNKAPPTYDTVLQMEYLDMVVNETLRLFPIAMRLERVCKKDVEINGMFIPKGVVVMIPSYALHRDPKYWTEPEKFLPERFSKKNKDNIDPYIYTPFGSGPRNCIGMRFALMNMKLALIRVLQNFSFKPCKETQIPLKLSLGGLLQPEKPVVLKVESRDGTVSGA

With `COCC(=O)N1CCC2(CCCN(C(=O)Nc3ccccc3)C2)CC1`, the results for the Potency in [1] and in [6] were > 11.4 µM and > 46 µM, respectively. For the same compound, the results for the activity change, negative = inhibition in assay [2] and in assay [4] were -1.58% and 13.8%, respectively. The Potency entry in assay [3], in assay [7] and in assay [8] was “inactive” throughout. In addition, in assay [5], the activity, negative = inhibition was 3.14%. In addition, in assay [9], the result was inactive.
`CC(=O)N1CCC2(CCCN(c3ncccn3)C2)CC1`: the values for the Potency in assay [1] and in assay [6] were > 11.4 µM and > 46 µM, respectively. Also, the activity change, negative = inhibition in assay [2] is -18.1%; in [4], 4.89%. For the same compound, the Potency result in assay [3], in [7] and in assay [8] was “inactive” throughout. The activity, negative = inhibition in [5] is -2.74%. In [9], the result was inactive.
For the compound `CS(=O)(=O)N1CCC2(CCCN(c3ncccn3)C2)CC1`, the Potency in assay [1] is > 11.4 µM; in assay [3] it was 15.8 µM (active); in assay [6], > 46 µM. The activity change, negative = inhibition in assay [2] was 1.67%; in [4], 2.98%. The activity, negative = inhibition in [5] was -8.29%. Besides, the Potency entry in [7] and in [8] was “inactive” in each case. Moreover, the outcome in assay [9] was inactive.
For `COc1ccc(C(=O)N2CCC3(CCCN(C)C3)CC2)cc1`, the Potency in [1] was > 11.4 µM; in assay [6], > 46 µM. For the same compound, the activity change, negative = inhibition in assay [2] was 2.83%; in assay [4], 0.644%. Besides, the Potency result in assay [3], in assay [7] and in assay [8] was “inactive” throughout. The activity, negative = inhibition in [5] was -7.5%. Further, in [9], the outcome was inactive.
For `COCC(=O)N1CCC2(CCCN(Cc3nccs3)C2)CC1`, the Potency in assay [1] was > 11.4 µM; in assay [6], > 46 µM. The activity change, negative = inhibition in assay [2] was -21.8%; in [4], -25.4%. The Potency entry in assay [3], in assay [7] and in assay [8] was “inactive” each time. The activity, negative = inhibition in [5] was -1.77%. For the same compound, the outcome in [9] was inactive.
With `COc1ccc(NC(=O)N2CC3(CCN(C(=O)c4cnccn4)CC3)C2)cc1`, the results for the Potency in assay [1] and in assay [6] were > 11.4 µM and > 46 µM, respectively. The activity change, negative = inhibition is 0.0652% in assay [2] and 15.4% in [4]. Also, the Potency entry in [3], in assay [7] and in [8] was “inactive” throughout. The activity, negative = inhibition in [5] is 4.6%. Also, in assay [9], the outcome was inactive.
As to `O=c1c(-c2cccc(F)c2)nc2cncnc2n1-c1ccccc1`, the Potency in [1] is > 11.4 µM; in assay [3], 10 µM (active); in assay [10] it was > 9.22 µM. The activity change, negative = inhibition in [2] is -10.3%; in assay [4], -2.26%. Moreover, in [5], the activity, negative = inhibition is -2.29%. Also, the Potency entry in assay [7] and in assay [11] was “inactive” each time. In assay [9], the result was inactive.
For the compound `CC(=O)N1CCC2(CC1)CCN(c1ccc(-c3ccccc3)cc1)CC2`, the Potency in assay [1] was > 11.4 µM; in assay [3] it was 10 µM (active); in assay [6], > 46 µM. The activity change, negative = inhibition in [2] was 47.5%; in [4] it was -28%. Besides, the activity, negative = inhibition in assay [5] was -16.9%. Also, the Potency entry in assay [7] and in [8] was “inactive” throughout. In addition, the result in assay [9] was inactive.
Consider `COCCn1c(=O)c(-c2cn(C)c3ccccc23)nc2cncnc21`, for which the Potency in assay [1] was > 11.4 µM; in assay [3] it was 0.398 µM (active); in assay [10] it was > 9.22 µM; in assay [6], > 46 µM; in assay [12], 3.16 µM (active). For the same compound, the activity change, negative = inhibition in assay [2] was 1.74%; in [4], -1.67%. Also, the activity, negative = inhibition in [5] was -9.49%. Also, the Potency entry in [7] and in assay [11] was “inactive” each time. Further, the outcome in assay [9] was inactive.
